{"source": "ChEMBL document CHEMBL3988442", "about": "“University of Dundee, Small-Polar-MMV Screening Library” (2021)", "data": [{"biological_target": "T1, Aspartate--tRNA(Asp/Asn) ligase (Mycobacterium tuberculosis (strain ATCC 25618 / H37Rv)) (UniProt P9WFW3)", "T1 sequence (whole entry)": "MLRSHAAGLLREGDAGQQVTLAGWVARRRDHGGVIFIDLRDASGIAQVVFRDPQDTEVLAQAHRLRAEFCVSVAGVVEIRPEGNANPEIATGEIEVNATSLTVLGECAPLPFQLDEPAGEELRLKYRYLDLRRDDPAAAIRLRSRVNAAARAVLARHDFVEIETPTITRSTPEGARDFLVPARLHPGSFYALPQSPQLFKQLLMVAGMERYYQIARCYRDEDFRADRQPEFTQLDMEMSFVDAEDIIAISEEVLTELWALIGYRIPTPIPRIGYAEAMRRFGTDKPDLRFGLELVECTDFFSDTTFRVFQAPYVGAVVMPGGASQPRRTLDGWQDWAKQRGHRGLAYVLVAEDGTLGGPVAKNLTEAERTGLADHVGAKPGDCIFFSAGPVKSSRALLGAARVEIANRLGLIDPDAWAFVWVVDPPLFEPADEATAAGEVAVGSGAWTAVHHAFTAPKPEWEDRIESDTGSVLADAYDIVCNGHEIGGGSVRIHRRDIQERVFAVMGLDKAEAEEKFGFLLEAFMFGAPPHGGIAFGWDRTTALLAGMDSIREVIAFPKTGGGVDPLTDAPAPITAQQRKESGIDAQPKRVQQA", "experiment": "Assay for Asp RNA synthetase-1 from Mycobacterium tuberculosis", "assay_type": "functional", "set-up": "scale not given: direction of the effect not stated beside the values", "conditions": "30 µM", "units": {"Percent Effect": "%"}, "values": [{"smiles": "CO[C@H]1CCN(c2ncccn2)[C@H]1Cc1ccccc1", "Percent Effect": 1.75}, {"smiles": "CC(=O)N1CCC(c2cc(C(F)(F)F)n3ccnc3n2)CC1", "Percent Effect": 6.9}, {"smiles": "O=C(COc1coc(CN2CCCCC2)cc1=O)Nc1ccc(Cl)cc1", "Percent Effect": 3.86}, {"smiles": "CN(CC(=O)N1CCC(C(O)c2ccccc2)CC1)c1cnccn1", "note": "(stereo not given)", "Percent Effect": -0.321}, {"smiles": "Clc1ccc(-n2cc(CNC3CCc4ncnn4C3)cn2)cc1", "note": "(stereo not given)", "Percent Effect": -5.31}, {"smiles": "CC(C)CN1CCC2(CCN(Cc3ccsc3)CC2)C1=O", "Percent Effect": -5.3}, {"smiles": "Cc1ccccc1N1CCN(C(=O)c2ccc[nH]2)C(C)C1", "note": "(stereo not given)", "Percent Effect": -2.33}, {"smiles": "CCc1n[nH]c(C2CN(C(=O)CCc3cccs3)CCO2)n1", "note": "(stereo not given)", "Percent Effect": -2.02}, {"smiles": "CN(C)c1ccc(C(=O)NCC2(c3ccccc3)CCOCC2)cc1", "Percent Effect": 1.31}, {"smiles": "c1ccc(-c2noc(CN3CCc4cncnc4C3)n2)nc1", "Percent Effect": 2.21}, {"smiles": "Cc1cc(N2CCN(CC(=O)N(C)C)CC2)nc(-c2ccncc2)n1", "Percent Effect": -3.92}, {"smiles": "Cc1occc1C(=O)N1CCC2(CC1)NC(=O)CC2c1cnn(C)c1", "note": "(stereo not given)", "Percent Effect": -0.199}, {"smiles": "CN(Cc1cccc(F)c1)C1CCN(CCc2ccccn2)CC1", "Percent Effect": -3.32}, {"smiles": "Cn1cc(C(=O)N2CCCC(Cc3nccs3)C2)cn1", "note": "(stereo not given)", "Percent Effect": 2.4}, {"smiles": "Cc1[nH]c(=O)[nH]c(=O)c1CN1CCCC(CCc2ccccc2)C1", "note": "(stereo not given)", "Percent Effect": -0.814}, {"smiles": "O=C(NCCCn1ccnc1)N1CCN(c2cccs2)CC1", "Percent Effect": -0.0463}, {"smiles": "Cc1nn(C)c2cnn(C(C)C(=O)NCc3cccnc3)c12", "note": "(stereo not given)", "Percent Effect": -7.38}, {"smiles": "Cc1noc([C@H]2C[C@H]3OCC[C@H]3N(Cc3ccc4c(c3)OCO4)C2)n1", "Percent Effect": 2.03}, {"smiles": "O=C(CN1CCC(N2CCNC2=O)CC1)NCC(F)(F)F", "Percent Effect": -5.14}, {"smiles": "CN(Cc1ccco1)[C@@H]1CN(Cc2ccc(F)cc2)C[C@@H]2CCCO[C@@H]21", "Percent Effect": 6.12}]}, {"biological_target": "Shiga toxin 2 (Escherichia coli O157:H7) (UniProt P09385+P09386)", "experiment": "E. coli 0.157:H7 Shiga Toxin SOP - stx2 screening assay", "assay_type": "functional", "set-up": "scale not given: direction of the effect not stated beside the values", "conditions": "30 µM", "units": {"Percent Effect": "%"}, "values": [{"smiles": "Cn1cc(CNCCOc2ccc(F)c(F)c2)c(-c2cccnc2)n1", "Percent Effect": -38.1}, {"smiles": "CCN(CC1CCCO1)C(=O)Nc1cc(C(=O)OC)ccc1F", "note": "(stereo not given)", "Percent Effect": 15.3}, {"smiles": "c1nc(COCC2CC2)c2n1CCCN(CC1CC1)C2", "Percent Effect": -11.2}, {"smiles": "CCc1nnc2n1CCN(C(=O)c1ccc3[nH]cnc3c1)C2", "Percent Effect": -13.3}, {"smiles": "N#Cc1ccccc1N1CCCN(C(=O)CCn2cccn2)CC1", "Percent Effect": 3.42}, {"smiles": "O=C(c1ccc[nH]1)N1CCC2(CC1)C(=O)Nc1ccccc12", "Percent Effect": 16.7}, {"smiles": "Cc1ccc(C)c(-c2csc(N)c2C#N)c1", "Percent Effect": 4.18}, {"smiles": "N#Cc1cccc(CN2CC[C@@H]3[C@@H]2CC(=O)N3Cc2cccnc2)c1", "Percent Effect": -0.447}, {"smiles": "O=C(NCC(O)c1ccccc1Cl)c1cccc(-n2cnnn2)c1", "note": "(stereo not given)", "Percent Effect": 2.65}, {"smiles": "COc1cccc2cc(CNC(C)(C)C(=O)N3CCC(O)CC3)oc12", "Percent Effect": 4.9}, {"smiles": "Cc1ccccc1CC1(CO)CCCN(c2ncccc2C#N)C1", "note": "(stereo not given)", "Percent Effect": -4.79}, {"smiles": "CNc1cncc(C2CCCN2Cc2ccccc2OCC(=O)O)n1", "note": "(stereo not given)", "Percent Effect": 3.64}, {"smiles": "Cc1cc(C)n(CC2CN(CC(=O)NC3CCCC3)CCO2)n1", "note": "(stereo not given)", "Percent Effect": 13.3}, {"smiles": "CC(=O)N1CCCC(Cc2cncc(Br)c2)CC1", "note": "(stereo not given)", "Percent Effect": -11}, {"smiles": "O=C(Nc1ccc(F)cc1)N1C[C@H]2CC[C@@H]1CN(Cc1cccnc1)C2", "Percent Effect": -26.1}, {"smiles": "CC(C)c1nnc2n1CCN(CCCS(=O)(=O)c1ccccc1)C2", "Percent Effect": -15.3}, {"smiles": "c1ccc(OC2CCCC2)c(CNC2CCc3ncnn3C2)c1", "note": "(stereo not given)", "Percent Effect": 9.47}, {"smiles": "COc1ccc(C(=O)NCC(c2cccn2C)N2CCCC2)c(OC)c1", "note": "(stereo not given)", "Percent Effect": -22.3}, {"smiles": "CC(O)CN1CCN(C(=O)c2ccc(N(C)C)nc2)CC1", "note": "(stereo not given)", "Percent Effect": -70}, {"smiles": "Cc1nn(C)c(N(C)C)c1CNC1CCc2c(F)cccc21", "note": "(stereo not given)", "Percent Effect": 33.1}, {"smiles": "CO[C@H]1CCN(c2ncccn2)[C@H]1Cc1ccccc1", "Percent Effect": -19.4}, {"smiles": "CC(=O)N1CCC(c2cc(C(F)(F)F)n3ccnc3n2)CC1", "Percent Effect": -9.96}, {"smiles": "O=C(COc1coc(CN2CCCCC2)cc1=O)Nc1ccc(Cl)cc1", "Percent Effect": -36.2}, {"smiles": "CN(CC(=O)N1CCC(C(O)c2ccccc2)CC1)c1cnccn1", "note": "(stereo not given)", "Percent Effect": -9.59}, {"smiles": "Clc1ccc(-n2cc(CNC3CCc4ncnn4C3)cn2)cc1", "note": "(stereo not given)", "Percent Effect": -39.9}, {"smiles": "CC(C)CN1CCC2(CCN(Cc3ccsc3)CC2)C1=O", "Percent Effect": -18.6}, {"smiles": "Cc1ccccc1N1CCN(C(=O)c2ccc[nH]2)C(C)C1", "note": "(stereo not given)", "Percent Effect": 24.5}, {"smiles": "CCc1n[nH]c(C2CN(C(=O)CCc3cccs3)CCO2)n1", "note": "(stereo not given)", "Percent Effect": -49.5}, {"smiles": "CN(C)c1ccc(C(=O)NCC2(c3ccccc3)CCOCC2)cc1", "Percent Effect": -24.7}, {"smiles": "c1ccc(-c2noc(CN3CCc4cncnc4C3)n2)nc1", "Percent Effect": -24.6}, {"smiles": "Cc1cc(N2CCN(CC(=O)N(C)C)CC2)nc(-c2ccncc2)n1", "Percent Effect": -5.53}, {"smiles": "Cc1occc1C(=O)N1CCC2(CC1)NC(=O)CC2c1cnn(C)c1", "note": "(stereo not given)", "Percent Effect": -2.15}, {"smiles": "CN(Cc1cccc(F)c1)C1CCN(CCc2ccccn2)CC1", "Percent Effect": -8.85}, {"smiles": "Cn1cc(C(=O)N2CCCC(Cc3nccs3)C2)cn1", "note": "(stereo not given)", "Percent Effect": 14.9}, {"smiles": "Cc1[nH]c(=O)[nH]c(=O)c1CN1CCCC(CCc2ccccc2)C1", "note": "(stereo not given)", "Percent Effect": -2.29}, {"smiles": "O=C(NCCCn1ccnc1)N1CCN(c2cccs2)CC1", "Percent Effect": -102}, {"smiles": "Cc1nn(C)c2cnn(C(C)C(=O)NCc3cccnc3)c12", "note": "(stereo not given)", "Percent Effect": -21.6}, {"smiles": "Cc1noc([C@H]2C[C@H]3OCC[C@H]3N(Cc3ccc4c(c3)OCO4)C2)n1", "Percent Effect": -3.36}, {"smiles": "O=C(CN1CCC(N2CCNC2=O)CC1)NCC(F)(F)F", "Percent Effect": -3.06}, {"smiles": "CN(Cc1ccco1)[C@@H]1CN(Cc2ccc(F)cc2)C[C@@H]2CCCO[C@@H]21", "Percent Effect": 7.23}]}]}
